The structures appear in SMILES notation. Several values for one entry are separate records, joined by “and”; a condition that tells them apart may be missing. Equal entries are not always repeated. Records with an inconclusive call do not appear. Activity calls are given as the source filed them. Calls come from the whole dose curve; as a rule, active = well fitted inhibition curve with a large enough effect; inconclusive = small, poorly fitted or top-dose-only effect; inactive = no such curve, though single readings can be large or run the other way. Where a SMILES comes first, the peptide text is derived from it. The star is where a group is joined. AFC = O=c1cc(C(F)(F)F)c2ccc(N*)cc2o1

N-terminal Xaa-Pro-Lys N-methyltransferase 1 (Homo sapiens), sequence (Q9BV86 whole entry, looked up): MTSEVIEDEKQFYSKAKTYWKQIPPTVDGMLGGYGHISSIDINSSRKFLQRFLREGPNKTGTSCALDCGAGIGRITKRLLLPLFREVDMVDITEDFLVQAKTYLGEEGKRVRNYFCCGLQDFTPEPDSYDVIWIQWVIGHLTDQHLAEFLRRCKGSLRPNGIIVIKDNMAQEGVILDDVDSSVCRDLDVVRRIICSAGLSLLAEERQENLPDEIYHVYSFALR

The experiment has as its target N-terminal Xaa-Pro-Lys N-methyltransferase 1 (Homo sapiens) (UniProt Q9BV86). The experiment is described as follows: Orthogonal qHTS for Inhibitors of N-terminal methyltransferase 1 (NTMT1): ThioGlo Assay. As to conditions: NTMT1 SAHH-coupled ThioGlo fluorescence, 30 min; series mostly up to 84.5 µM. From the text:
Assay Submitter (PI): Rong Huang Ph.D. Purdue University, West Lafayette, IN 47907 The N-terminal methytransferase 1 is the first methyltransferase that methylates protein alpha-N-amines and plays an important role in regulating cell mitosis, chromatin interactions and DNA repair. It is observed to be over-expressed in various cancer patient tissues like malignant melanoma and colorectal cancer tissues. Knockdown of NTMT1 in cancer cells causes cell mitotic defects and enhances sensitivity to DNA damaging chemotherapeutics. […] These critical cellular processes in which NTMT1 is implicated, coupled with emerging links to cellular dysfunction, strengthen the inference that NTMT1 is a compelling novel anticancer target. Progress have been made in understanding the molecular properties of NTMT1 and the biological consequences of protein alpha-N-terminal methylation, but there are no specific small molecule probes available for NTMT1 to fully characterize its MTase activity. To address this unmet need, a panel of assay is created and established to enable quantitative high-throughput screening (qHTS) for novel, potent, and selective small molecule NTMT1 inhibitors. Two orthogonal qHTS that use different reagents (ThioGlo vs. MTaseGlo) are developed for primary robotic screening against the NCATS chemical library of more than 400,000 small molecules. Identified inhibitors are reacquired, validated, and further characterized. […] Early Translation Branch (ETB) National Center for Advancing Translational Sciences (NCATS) National Institute of Health (NIH)
Materials: NTMT1 enzyme, substrate SPKRIA, control peptide RCC1-6 is provided by the Huang laboratory. MTaseGlo Assay: PROTOCOL TABLE; SEQUENCE No. (e.g., 1, 2, 3, etc.); […] (e.g., Cells, Incubation, Reagent, etc.); VALUE; DESCRIPTION 1; Enzyme; 3 uL; Dispense enzyme mixture (final concentrations of 125 nM NTMT1) into Greiner 1536-well black / solid bottom assay plate (Greiner Bio One, Monroe, NC). 2; Compounds; 23 nL; Compounds (at various concentration) and 1uM final concentration of RCC1-6 (SPKRIA) control were transferred via a Kalypsys Pin Tool (Wako USA) equipped with a 1536-slotted pin array (Wako Automation, Richmond, VA). 3; Incubation; 1 min; Incubate at room temperature. 4; Substrate; 1 uL; Dispense 1 uL of substrate solution (100uM SAM, 10uM SAHH, 15uM ThioGlo3 final concentration) was added to the wells bringing the final assay volume to 4uL. The assay plate was covered with metal lids. 5; Detection; Fluorescence; Initial fluorescence readout (background signal) was detected using the ViewLux microplate imager with an excitation filter of 340 nm and 450 nm emission filter. 6; Incubation; 30 min; Assay plates were incubation at room temperature in the dark. 7; Detection; Fluorescence; Final fluorescence readout was detected using the ViewLux microplate imager with an excitation filter of 340 nm and 450 nm emission filter. The data was normalized to the background fluorescence.
Background: Quantitative high-throughput screening tests each substance at several concentrations.
With `COc1cc2c(NC3CCN(C)CC3)nc(N3CCCN(C)CC3)nc2cc1OCCCCCN`, the Potency was 30.8 µM (active).
As for `Nc1ccc(C(=O)Nc2cccc(-c3nc(N4CCOCC4)c4oc5ncccc5c4n3)c2)cn1`, the figure is 22.1 µM (active); as for `NC(=O)c1cccc(-c2cc(OC(=O)NC3CCCCC3)ccc2O)c1`, “inactive”; as for `Cc1ccnc(NC(=S)N2CCN(c3cc(C(F)(F)F)cc(C(F)(F)F)c3)CC2)c1`, 4.35 µM (active).
As for `COc1cc2c(NC3CCN(CC4CCCCC4)CC3)nc(N3CCCN(C(C)C)CC3)nc2cc1OCCCN1CCCCC1`, the figure is 12.3 µM (active).
With `Fc1ccccc1CNCc1ccc(-c2ccnc3[nH]ccc23)cc1`, the Potency is 49.4 µM (active).
The same measure for `COc1ccc2nc(-c3cc(OC)c(OC)c(OC)c3)cc(C(=O)NCC(=O)Nc3ccc(C(C)=O)cc3)c2c1`: 31.2 µM (active); for `Fc1cc(-c2cccc3ncc(-c4cnn(C5CCNCC5)c4)nc23)cc(F)c1CN1CCOCC1`: 34.5 µM (active); for `COc1c(C(C)C)c(O)c(O)c2c1C(OC)[C@H]1OC(=O)[C@@]23CCCC(C)(C)[C@H]13` (stereo not given in full): 6.1 µM (active).
The same measure for `COc1cc2c(NC3CCN(C(C)C)CC3)nc(N3CCCN(c4ccccc4)CC3)nc2cc1OCCCN1CCCC1`: 55.5 µM (active); for `COc1cc2c(NC3CCN(C)CC3)nc(N3CCCN(C)CC3)nc2cc1OCCCN1CCCCC1`: 43.5 µM (active); for `Oc1cc2c(c(Cl)c1O)CCNCC2c1ccccc1` (stereo not given): 30.8 µM (active).
Consider `CC(=O)N[C@@H](CC(C)C)C(=O)N[C@@H](CCC(=O)O)C(=O)N[C@@H](CCC(=O)O)C(=O)N[C@@H](CC(=O)O)C(=O)Nc1ccc2c(C(F)(F)F)cc(=O)oc2c1` (Ac-LEED-{AFC}), for which the Potency is 44.1 µM (active).
The same measure for `COc1cc2c(NC3CCN(C(C)C)CC3)nc(N3CCCCC3)nc2cc1OCCOCCN(C)C`: 34.5 µM (active); for `COc1cc(N2CCC(O)CC2)ccc1Nc1nc(Nc2ccccc2S(=O)(=O)C(C)C)c2[nH]cnc2n1`: 19.7 µM (active).
With `CN=c1nc(-c2ccccc2)n(-c2ccccc2)s1`, the Potency is 5.55 µM (active).
Take `CNCCCOc1cc2nc(N3CCCN(C)CC3)nc(NC3CCN(C)CC3)c2cc1OC`: the Potency was 43.5 µM (active).
As to `Cc1cc(O)c2c(c1)C(=O)c1cc(O)cc(O)c1C2=O`, the Potency was 27.4 µM (active).
For `CC[C@@H](C)Nc1cc(C(=O)NC2CC3CC[C@@H](C2)N3c2ccc(C(=O)C3CC3)cn2)c(C)cc1C(N)=O` (stereo not given in full), the Potency was 35 µM (active).
As for `COc1cc2c(NC3CCN(C(C)C)CC3)nc(N3CCCCC3)nc2cc1OCCCN1CCCCC1`, the entry is “inactive”; as for `Cc1cccc(/C=C/c2ccccc2)n1`, “inactive”; as for `O=S(=O)(Cc1ccccc1)Nc1ccc(-c2ccc3c(cnn3-c3ccc(F)cc3)c2)c(C(F)(F)F)c1`, “inactive”.
For the molecule `O=C1NC(=O)/C(=C/c2ccc(-c3ccc(F)cc3O)o2)S1`, the Potency was 30.8 µM (active).
Regarding `O=C(/C=C/c1ccc(O)c(O)c1)OCCc1ccccc1`, the Potency was 17.3 µM (active).
`CC(C)c1cc2c(c(O)c1O)[C@@]13CCCC(C)(C)C1[C@@H](O)[C@@H]2OC3=O` (stereo not given in full): the Potency was 12.2 µM (active).
The same measure for `COc1ccc(C2=Nn3c(nnc3-c3ccccc3F)SC2)cc1OC1CCCC1`: “inactive”.
In the case of `CCOc1ccccc1N1CC(c2nc3ccccc3n2CCCCOc2cc(C)ccc2C)CC1=O` (stereo not given), the Potency entry was “inactive”.
The same measure for `COc1c(C)c(C(=O)c2ccc(N)c(C(=O)O)c2)n2ccccc12`: 1.97 µM (active) and 1.75 µM (active); for `C[C@]12CC[C@@H]3c4ccc(O)c(O)c4CC[C@H]3[C@@H]1CCC2=O`: 17.5 µM (active).
As for `Cc1cc(C)c2c(N)c(C(=O)NCc3ccc(Cl)cc3)sc2n1`, the Potency entry is “inactive”.
The same measure for `COc1cc2c(NC3CCN(CC4CCCCC4)CC3)nc(N3CCCCC3)nc2cc1OCCOCCN(C)C`: 12.3 µM (active).
As for `COc1ccc(-c2nnc3n2N=C(c2c(OC)cccc2OC)CS3)cc1OC`, the entry is “inactive”; as for `CCNC(=O)c1noc(-c2cc(C(C)C)c(O)cc2O)c1-c1ccc(CN2CCOCC2)cc1`, “inactive”.
Consider `Cc1cc(C)nc(NC(=S)N2CCN(c3cccc(S(C)(=O)=O)c3)CC2)c1`, for which the Potency is 12.3 µM (active).
As for `COc1cc2c(NC3CCN(CC4CCCCC4)CC3)nc(N3CCCN(C)CC3)nc2cc1OCCCN1CCCCC1`, the figure is 43.5 µM (active).
As for `Fc1cc(Nc2nc(-c3ccncc3)nc3ccccc23)ccc1N1CCNCC1`, the figure is 21.8 µM (active).
As for `CNC(=O)c1ccccc1Nc1cc(Nc2ccc(N3CCOCC3)cc2OC)ncc1C(F)(F)F`, the figure is 8.79 µM (active).
`CC(C)c1cc2c(c(O)c1O)[C@@]13CCCC(C)(C)[C@@H]1[C@H](OC3=O)C2=O`: the Potency is 9.67 µM (active).
Consider `c1cc(CN2CCCCC2)cc(OCCCNc2nc3ccccc3s2)c1`, for which the Potency entry was “inactive”.
Take `CCN1CCCN(c2nc(NC3CCN(C(C)C)CC3)c3cc(OC)c(OCCCN4CCCCC4)cc3n2)CC1`: the Potency is 38.8 µM (active).

The record behind these values is PubChem BioAssay AID1645875 (National Center for Advancing Translational Sciences (NCATS), 2021).
